Laboratory results taken from PubChem BioAssay AID1159580 (chemical genetic matrix, 2015).
Out of some 5,500 compounds screened, about 2,000 (36%) were called active. Another 18% or so got no clear call; they are omitted. Rule as the data show it: active = normalized growth mostly below about 0.91 (no sharp cut-off); inconclusive = no clear call, values can overlap the other calls; inactive = mostly above about 0.92. The list shows a part of the results.

Test: chemical genetic growth profiling, strain panel (AID 1159580);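 also: tested at 20 µM; growth read once vehicle control cultures reached saturation at 30 °C; 1 = growth at the plate median or of vehicle wells; lower values mean less growth of the strain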
Settings: growth OD

Measured: normalized growth

C[C@]12CCC3c4ccc(OS(=O)(=O)O)cc4CCC3C1CC[C@H]2O (stereo not given in full)
inactive: S. cerevisiae deletion strains, locus YJR043C, strain POL32, active compounds read low 1 | S. cerevisiae deletion strains, locus YJR066W, strain TOR1, active compounds read low 0.983 | S. cerevisiae deletion strains, locus YKL009W, strain mrt4, active compounds read low 0.99 | S. cerevisiae deletion strains, locus YKL068W, active compounds read low 0.995 | S. cerevisiae deletion strains, locus YKL085W, strain MDH1 (second series), active compounds read low 0.987 | S. cerevisiae deletion strains, locus YKL085W, strain MDH1, active compounds read low 0.987 | S. cerevisiae deletion strains, locus YKL160W, strain elf1, active compounds read low 0.923 | S. cerevisiae deletion strains, locus YKL190W, strain CNB1, active compounds read low 1 | S. cerevisiae deletion strains, locus YKR001C, strain vps1, active compounds read low 0.994 | S. cerevisiae deletion strains, locus YKR026C, strain gcn3, active compounds read low 0.988 | S. cerevisiae deletion strains, locus YKR091W, strain srl3, active compounds read low 0.97 | S. cerevisiae deletion strains, locus YLL001W, strain dnm1, active compounds read low 0.994 | S. cerevisiae deletion strains, locus YLL026W, active compounds read low 0.967 | S. cerevisiae deletion strains, locus YLL041C, strain sdh2, active compounds read low 0.978 | S. cerevisiae deletion strains, locus YLR027C, strain aat2, active compounds read low 0.997 | S. cerevisiae deletion strains, locus YLR039C, strain RIC1, active compounds read low 0.977 | S. cerevisiae deletion strains, locus YLR058C, strain SHM2, active compounds read low 0.99 | S. cerevisiae deletion strains, locus YLR102C, strain apc9, active compounds read low 0.99 | S. cerevisiae deletion strains, locus YLR113W, strain HOG1, active compounds read low 0.963 | S. cerevisiae deletion strains, locus YLR221C, strain rsa3, active compounds read low 1.02 | S. cerevisiae deletion strains, locus YLR258W, strain gsy2, active compounds read low 0.965 | S. cerevisiae deletion strains, locus YLR262C, strain YPT6 (second series), active compounds read low 0.977 | S. cerevisiae deletion strains, locus YLR262C, strain YPT6, active compounds read low 0.945 | S. cerevisiae deletion strains, locus YLR268W, strain sec22, active compounds read low 0.973 | S. cerevisiae deletion strains, locus YLR320W, strain mms22, active compounds read low 1.02 | S. cerevisiae deletion strains, locus YLR330W, strain CHS5, active compounds read low 0.987 | S. cerevisiae deletion strains, locus YLR342W, strain FKS1 (second series), active compounds read low 0.988 | S. cerevisiae deletion strains, locus YLR342W, strain FKS1, active compounds read low 0.987 | S. cerevisiae deletion strains, locus YLR357W, strain rsc2, active compounds read low 0.955 | S. cerevisiae deletion strains, locus YLR370C, strain arc18, active compounds read low 0.976 | S. cerevisiae deletion strains, locus YLR371W, strain rom2, active compounds read low 0.986 | S. cerevisiae deletion strains, locus YLR384C, strain iki3, active compounds read low 0.959 | S. cerevisiae deletion strains, locus YLR418C, strain cdc73, active compounds read low 0.973 | S. cerevisiae deletion strains, locus YML016C, strain PPZ1, active compounds read low 0.993 | S. cerevisiae deletion strains, locus YML032C, strain rad52, active compounds read low 0.989 | S. cerevisiae deletion strains, locus YML120C, strain ndi1, active compounds read low 0.995 | S. cerevisiae deletion strains, locus YML124C, strain tub3, active compounds read low 0.988 | S. cerevisiae deletion strains, locus YMR058W, strain fet3, active compounds read low 0.979 | S. cerevisiae deletion strains, locus YMR078C, strain ctf18, active compounds read low 0.982 | S. cerevisiae deletion strains, locus YMR125W, strain sto1, active compounds read low 0.994 | S. cerevisiae deletion strains, locus YMR129W, active compounds read low 0.961 | S. cerevisiae deletion strains, locus YMR205C, strain PFK2, active compounds read low 1.01 | S. cerevisiae deletion strains, locus YMR223W, strain ubp8, active compounds read low 0.985 | S. cerevisiae deletion strains, locus YMR231W, strain pep5, active compounds read low 0.991 | S. cerevisiae deletion strains, locus YMR263W, strain SAP30, active compounds read low 1 | S. cerevisiae deletion strains, locus YMR307W, strain GAS1, active compounds read low 0.928 | S. cerevisiae deletion strains, locus YNL067W, strain RPL9B, active compounds read low 1.02 | S. cerevisiae deletion strains, locus YNL071W, strain lat1, active compounds read low 0.988 | S. cerevisiae deletion strains, locus YNL128W, strain TEP1, active compounds read low 0.982 | S. cerevisiae deletion strains, locus YNL153C, strain GIM3, active compounds read low 1.03 | S. cerevisiae deletion strains, locus YNL183C, strain NPR1, active compounds read low 0.913 | S. cerevisiae deletion strains, locus YNL209W, strain ssb2, active compounds read low 0.979 | S. cerevisiae deletion strains, locus YNL233W, strain BNI4, active compounds read low 0.998 | S. cerevisiae deletion strains, locus YNL248C, strain rpa49, active compounds read low 0.914 | S. cerevisiae deletion strains, locus YNL250W, strain rad50, active compounds read low 0.995 | S. cerevisiae deletion strains, locus YNL271C, strain bni1, active compounds read low 0.989 | S. cerevisiae deletion strains, locus YNL298W, strain CLA4, active compounds read low 0.984 | S. cerevisiae deletion strains, locus YNL307C, strain MCK1, active compounds read low 0.98 | S. cerevisiae deletion strains, locus YNL322C, strain KRE1 (second series), active compounds read low 0.952 | S. cerevisiae deletion strains, locus YNR049C, strain mso1, active compounds read low 0.953 | S. cerevisiae deletion strains, locus YNR052C, strain pop2, active compounds read low 0.982 | S. cerevisiae deletion strains, locus YOL006C, strain TOP1, active compounds read low 1.05 | S. cerevisiae deletion strains, locus YOL012C, strain htz1 1.45 | S. cerevisiae deletion strains, locus YOL147C, strain pex11, active compounds read low 0.984 | S. cerevisiae deletion strains, locus YOR001W, strain rrp6, active compounds read low 1.01 | S. cerevisiae deletion strains, locus YOR061W, strain CKA2, active compounds read low 0.986 | S. cerevisiae deletion strains, locus YOR069W, strain VPS5, active compounds read low 0.988 | S. cerevisiae deletion strains, locus YOR070C, strain gyp1, active compounds read low 0.991 | S. cerevisiae deletion strains, locus YOR080W, strain dia2, active compounds read low 0.96 | S. cerevisiae deletion strains, locus YOR083W, strain WHI5, active compounds read low 0.901 | S. cerevisiae deletion strains, locus YOR106W, strain vam3, active compounds read low 0.95 | S. cerevisiae deletion strains, locus YOR136W, strain idh2, active compounds read low 0.988 | S. cerevisiae deletion strains, locus YOR144C, strain elg1, active compounds read low 0.987 | S. cerevisiae deletion strains, locus YOR184W, strain ser1, active compounds read low 0.995 | S. cerevisiae deletion strains, locus YOR231W, strain MKK1, active compounds read low 0.965 | S. cerevisiae deletion strains, locus YOR265W, strain rbl2, active compounds read low 0.978 | S. cerevisiae deletion strains, locus YOR270C, strain vph1, active compounds read low 0.97 | S. cerevisiae deletion strains, locus YOR290C, strain snf2, active compounds read low 0.951 | S. cerevisiae deletion strains, locus YOR316C, strain cot1, active compounds read low 0.989 | S. cerevisiae deletion strains, locus YPL051W, strain arl3, active compounds read low 0.973 | S. cerevisiae deletion strains, locus YPL078C, strain atp4, active compounds read low 0.97 | S. cerevisiae deletion strains, locus YPL106C, strain sse1, active compounds read low 0.955 | S. cerevisiae deletion strains, locus YPL240C, strain hsp82, active compounds read low 0.984 | S. cerevisiae deletion strains, locus YPL256C, strain CLN2, active compounds read low 0.981 | S. cerevisiae deletion strains, locus YPR119W, strain clb2, active compounds read low 0.988 | S. cerevisiae deletion strains, locus YPR141C, strain kar3, active compounds read low 0.984 | S. cerevisiae deletion strains, locus YPR163C, strain tif3, active compounds read low 0.984 | S. cerevisiae deletion strains, locus YPR167C, strain met16, active compounds read low 0.988 | S. cerevisiae deletion strains, strain wtn01, active compounds read low 0.975 | S. cerevisiae strains, strain wild type, active compounds read low 0.999
